The list is not random: actives were taken first. Their share in the collection is about 3.4%.
NF-kB neuron act: raises NF-kB expression in human neuronal cells | 1.6% of 190,000 active | fold change at 12.5 µM | NF-kB reporter expression; hits give high values | AID 1239; in the data active = fold change above about 3.3
hgDAF12 agonist: agonists of H. glycines DAF-12 nuclear receptor | HEK293 GAL4-hgDAF12 UAS-luciferase reporter, agonist luminescence; normalized to butyrate control | activation, % at 6.8 µM | 1.8% of 370,000 active | AID 687014;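 active = activation above a cutoff set at the mean of all screened compounds plus 3 SD, cut at about 10% in these data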;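 also: 0% = DMSO wells and 100% = sodium butyrate wells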
ssDAF12 agonist: activates DAF-12 receptor from parasite S. stercoralis | HEK293 ssDAF-12/GRIP1 lit1-tk-luc reporter, luminescence; % of 3 µM dafachronic acid response | activation, % at 6.8 µM | 1% of 370,000 active;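 active = activation above the mean over all tested compounds plus 3 SD, cut at about 0.9% in these data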;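 also: 0% = DMSO-only wells and 100% = 3 µM delta7-dafachronic acid wells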
hcDAF12 agonist: H. contortus DAF-12 activation, primary screen; HEK293 hcDAF-12 lit1-tk-luc reporter, luminescence; 0% DMSO, 100% Δ7-dafachronic acid; activation, % at 6.8 µM; 1.4% of 370,000 active; AID 652067;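 active = activation above the mean of all tested compounds plus 3 SD, cut at about 5.5% in these data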;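 also: 100% = response to 3 µM Δ7-dafachronic acid high control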
APP 5'UTR act: activates APP 5'UTR luciferase reporter; SH-SY5Y APP 5'UTR luciferase reporter, luminescence; zero percent = DMSO vehicle wells; 1% of 190,000 active; activation, % at 2 µM; AID 1276;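 active = activation above a set limit, based on mean plus 3 SD of controls, cut at about 140% in these data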
* marks the source's active call; other numbers are inactive results; x = not tested or not shown.

SMILES | NF-kB neuron act | hgDAF12 agonist | ssDAF12 agonist | hcDAF12 agonist | APP 5'UTR act
Cn1c(CC(=O)Nc2ccc(F)cc2)c(Sc2ccccc2)c2ccccc21 | 0.81 | 0.2 | -0.6 | 6.5* | -6.3
Cc1csc2nc(CSc3ccc(Cl)cc3)cn12 | 5.99* | x | x | x | 149.2*
CCCCSc1nsc(NC(C)=O)n1 | 3.21 | 8.8 | -0.6 | 3.7 | 141.7*
c1ccc2c(COn3nnc4ccccc43)cccc2c1 | 3.37* | 8.5 | -0.5 | 2.9 | 109.6
NC(=O)c1ccsc1NC(=O)COC(=O)c1ccc(Cl)nc1 | x | 0.2 | -1.1 | -1.6 | x
O=C(Cn1cnc2ccccc2c1=O)c1ccc2c(c1)OCCO2 | 3.65* | 11.4* | -0.4 | 3.2 | 150.6*
O=[N+]([O-])c1cccc(NC(=S)N2CCc3ccccc32)c1 | x | 4.5 | 0.1 | 3.0 | x
COc1ncccc1-c1nnn(-c2ccccc2)n1 | 4.75* | 11.2* | 1.3* | 5.7* | 158.4*
Cc1ccc2nc(SCC(=O)Nc3ccc(C(N)=O)cc3)[nH]c2c1 | 0.97 | -0.2 | -0.1 | -0.7 | 5.4
COc1ccc(C)cc1N(C(=O)c1ccccc1)c1nc2ccccc2s1 | 0.76 | 1.4 | 0.3 | 3.5 | -4.1
Cc1ccc([N+](=O)[O-])cc1-c1ccc(/C=N/NC(=O)CN2CCOCC2)o1 | x | 2.3 | 0.9* | 1.2 | x
O=C(O)c1sc2cc(C(F)(F)F)cnc2c1-c1ccccc1 | 1.12 | 0.8 | -1.7 | -0.3 | 6.9
CCCc1noc(-c2ccc(-c3ccccc3)cc2)n1 | 5.67* | 7.3 | -0.2 | 2.8 | 124.3
COc1ccccc1C(=O)NC(C)C(c1cccs1)N1CCOCC1 (stereo not drawn) | 0.86 | 2.6 | 1.7* | 2.2 | 13.2
O=C(Cc1cccs1)N/N=C/c1ccccc1 | x | 0.3 | -0.6 | 0.3 | x
S=C(c1ccc(-c2ccc(Cl)cc2Cl)o1)N1CCCCC1 | 3.85* | 8.5 | 0.9 | 5.0 | 45.8
Nc1ccc(Oc2ccc(Br)cc2)cc1 | 3.52* | -2.0 | -0.8 | -0.2 | -11.8
O=C(CCn1nnc2ccccc21)N1CCN(c2ccc(F)cc2)CC1 | x | -0.7 | -0.5 | -1.2 | x
C/C(CCc1ccc2c(c1)OCO2)=N\NC(=O)c1ccc(C)cc1C | 1.31 | 12.7* | -0.4 | 1.0 | 4.0
CC1CCc2nc(NC(=O)Nc3ccc4c(c3)OCO4)sc2C1 (stereo not drawn) | 2.11 | 3.9 | -1.5 | -1.1 | 37.3
c1ccc(-c2nnc(-c3ccco3)o2)cc1 | 1.72 | 10.6* | -0.3 | 5.8* | 66.8
Cc1ccc(NC(=O)CCCC(=O)O)c(-c2nc3ccccc3[nH]c2=O)c1 | x | -0.5 | 0.9* | 2.0 | x
COC(=O)[C@]12C[C@H](CC(=O)NCc3cccc4ccccc34)C(=O)N(CCc3ccc(OC)c(OC)c3)C1=C[C@H](COCc1ccccc1)O[C@@H]2C | x | -0.8 | -1.8 | -0.7 | x
CC1(C)Cc2nc3sc4c(SCC(=O)O)ncnc4c3cc2CO1 | x | -0.6 | -1.1 | -1.9 | x
COCCOC(=O)c1[nH]c2c(c1C)C(=O)C(C(=O)OC)C(C)C2 (stereo not drawn) | 2.15 | 10.5* | -0.3 | 2.8 | 8.7
SMILES | NF-kB neuron act | hgDAF12 agonist | ssDAF12 agonist | hcDAF12 agonist | APP 5'UTR act
O=C(NCCC(=O)N1CCc2ccccc21)c1ccco1 | x | 5.8 | -0.8 | 5.8* | x
CNc1nc(Nc2ccc(Br)cc2)nc(N)c1[N+](=O)[O-] | 1.31 | 2.8 | 1.2* | 5.5 | 94.2
CCn1c(C)nc2cc(-c3nc4n(n3)Cc3ccccc3-4)ccc21 | 0.19 | x | x | x | -84.7
O=C(CSc1nnc(-c2ccco2)n1Cc1ccco1)c1ccc([N+](=O)[O-])cc1 | x | -0.8 | -1.1 | -1.0 | x
N/C(=N/OCc1cccc([N+](=O)[O-])c1)c1nonc1N | 1.22 | 0.5 | -1.1 | -2.9 | 16.9
O=C(NC1CCCCCCC1)c1ccc2c(c1)OCO2 | 6.93* | 10.3 | 1.1* | 4.5 | 153.2*
NC(=O)c1c(N)[nH]c(C(=O)c2ccccc2)c1-c1cccc2ccccc12 | x | 2.8 | 1.0* | 2.2 | x
COc1cccc(-c2cc3nc(C)c(C)c(N4CCN(Cc5ccco5)CC4)n3n2)c1 | x | 5.5 | -1.3 | -1.2 | x
O=S1(=O)C=CCN1Cc1cn(Cc2ccc(F)cc2)nn1 | x | 2.8 | -1.0 | -1.9 | x
COc1ccc(C)cc1N(C(=O)COc1ccccc1)c1nc2ccccc2s1 | 0.97 | 4.5 | 0.5 | 6.2* | 3.9
CCC(=O)Nc1ccc2c(c1)C(=O)N(C)[C@@H]1CC[C@@H](CC(=O)OC)O[C@H]1CO2 | x | 2.8 | -1.0 | -2.5 | x
Cc1c(-n2c(O)c(C3=c4ccccc4=NC3=O)sc2=S)c(=O)n(-c2ccccc2)n1C | 0.97 | -1.5 | -1.3 | 5.6* | -4.8
CCOC(=O)/C(C#N)=C/Nc1ccccc1OC | 2.48 | 12.8* | 0.1 | 2.5 | 31.9
Cc1cccc(C(=O)Nc2cccc3cccnc23)c1 | x | 7.5 | 0.8 | 5.5 | x
CC(=O)CC[C@@H]1CC[C@]2(CCCN(C(=O)c3ccccc3)C2)O1 | x | 2.4 | -1.0 | 1.0 | x
O=C(COc1ccccc1)Nc1ccc(Cl)cc1Cl | 3.46* | x | x | x | 114.3
COC(=O)C1C(=O)/C(=C/N(C)C)C(=O)CC1(C)C (stereo not drawn) | 6.15* | -1.6 | -0.9 | -2.1 | 36.6
COc1ccccc1OCCCCN1CCN(C(c2ccccc2)c2ccccc2)CC1 | 0.79 | -0.9 | -1.5 | 3.3 | 5.5
O=c1oc(-c2ccc(O)c(O)c2)cc2cccc(O)c12 | x | 6.5 | 2.6* | 6.9* | x
Cc1ccc(C(=O)NCc2ccc3c(c2)OCO3)c(C)c1 | x | 3.4 | -1.2 | -0.1 | x
CC1=C[C@]2(CN(CC3CC3)C3=N[C@H](c4ccccc4)CC(=O)N32)n2c(=O)n(-c3ccccc3)c(=O)n2C1 | x | 1.4 | -1.1 | -1.3 | x
O=S1(=O)c2ccc(Br)cc2OC[C@H](Cc2ccccc2)N1Cc1cn(CCC2OCCO2)nn1 | x | 2.3 | -1.5 | -3.3 | x
COc1cc(-c2cc(NC=O)c3ncc(-c4ccc(C(C)=O)cc4)n3c2)ccc1O | x | 10.5* | -1.4 | -2.8 | x
Cc1ccccc1C(=O)O/N=C(\N)c1ccc([N+](=O)[O-])cc1 | x | 7.0 | -0.7 | 0.4 | x
CCOC(=O)C(=O)N=Nc1c(O)[nH]c2ccccc12 | 1.14 | 2.2 | -0.5 | 2.2 | -2.6
SMILES | NF-kB neuron act | hgDAF12 agonist | ssDAF12 agonist | hcDAF12 agonist | APP 5'UTR act
O=C(Nc1nc2ccc(Cl)cc2s1)[C@@H]1CCCN1C(=O)c1cccs1 | 0.81 | 9.6 | 0.2 | 5.7* | 9.2
CCOC(=O)Cn1cc(CN2C(C(=O)OC)CN(Cc3ccc(OC)cc3)CCS2(=O)=O)nn1 (stereo not drawn) | x | -0.4 | -1.6 | -1.3 | x
Nc1ccc(N=Nc2ccc(N)cc2)cc1 | 3.45* | 0.8 | -1.7 | -0.2 | 26.2
COc1ccccc1-c1nnc2n1N=C(c1ccc(O)c(O)c1)CS2 | 3.4* | x | x | x | -94.6
Cc1ccc(CN2CCCCC(NC(=O)c3cccc(C(F)(F)F)c3)C2=O)cc1 (stereo not drawn) | x | -2.7 | -0.5 | 0.2 | x
Cc1ccc(-n2c(SCC(=O)C(C)(C)C)nnc2-c2cccc(C)c2)cc1 | x | 0.2 | -1.5 | -3.0 | x
Cc1ccc2c(c1)C1CS(=O)(=O)N(C3CCCC3)CN1C2 (stereo not drawn) | x | 4.8 | -1.0 | 5.5 | x
Cc1c(C(C)c2ccccc2O)c2ccccc2n1C (stereo not drawn) | x | 3.8 | -0.7 | 2.9 | x
Cc1nn(-c2nc3ccccc3s2)c(N)c1-c1ccc(Cl)cc1 | 1.83 | 1.8 | -0.5 | -1.9 | -8.4
